Compound activity as filed in PubChem BioAssay.
Only some compounds are listed: those with a hit (about 5.7% of all), similar ones and a draw of the others.
DAX1 inh-1 = blocks DAX1 repression of SF-1 activated StAR promoter; HEK293T StAR-luciferase reporter, SF-1/DAX-1 repression relief; AID 652010; inhibition, % at 6.8 µM; 370,000 tested, 1.1% active;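 active = inhibition above the mean over all tested compounds plus 3 SD, cut at about 3.6% in these data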;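 also: 0% = DAX-1 cells with DMSO and 100% = cells lacking DAX-1 with DMSO; higher inhibition means more luminescence from relief of DAX-1 repression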
hcDAF-12 act = H. contortus DAF-12 activation, primary screen. 370,000 tested, 1.4% active. HEK293 hcDAF-12 lit1-tk-luc reporter, luminescence; 0% DMSO, 100% Δ7-dafachronic acid. activation, % at 6.8 µM;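 active = activation above the mean of all tested compounds plus 3 SD, cut at about 5.5% in these data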;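 also: 100% = response to 3 µM Δ7-dafachronic acid high control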
AHR act = human AHR activation; AID 2796; AHR-responsive luciferase reporter cells, luminescence; 320,000 tested, 2.5% active; activation, % at 5 µM; in the data active = activation above about 47%;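 also: 0% = vehicle wells and 100% = reference agonist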
hgDAF12 agonist = activates the H. glycines DAF-12 receptor ligand-binding domain. HEK293 GAL4-hgDAF12 UAS-luciferase reporter, agonist luminescence; normalized to butyrate control. activation, % at 6.8 µM. 370,000 tested, 1.8% active;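 active = activation above a cutoff set at the mean of all screened compounds plus 3 SD, cut at about 10% in these data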;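 also: 0% = DMSO wells and 100% = sodium butyrate wells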
ssDAF12 agonist = S. stercoralis DAF-12 activation, primary screen; activation, % at 6.8 µM; HEK293 ssDAF-12/GRIP1 lit1-tk-luc reporter, luminescence; % of 3 µM dafachronic acid response; 370,000 tested, 1% active;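 active = activation above the mean over all tested compounds plus 3 SD, cut at about 0.9% in these data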;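 also: 0% = DMSO-only wells and 100% = 3 µM delta7-dafachronic acid wells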
DAX1 inh-2 = inhibits human nuclear receptor DAX1 | inhibition, % at 6.75 µM | 340,000 tested, 0.99% active | P51843 | HEK293 Gal4-DAX1 luciferase reporter, luminescence;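 active = inhibition above the mean over all tested compounds plus 3 SD, cut at about 4.2% in these data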;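 also: 0% = DAX1-transfected cells with DMSO and 100% = empty-vector control cells with DMSO; inhibition shows as a rise in luminescence from relieved DAX1 repression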
Target sequence (P51843 207-470 limits assumed): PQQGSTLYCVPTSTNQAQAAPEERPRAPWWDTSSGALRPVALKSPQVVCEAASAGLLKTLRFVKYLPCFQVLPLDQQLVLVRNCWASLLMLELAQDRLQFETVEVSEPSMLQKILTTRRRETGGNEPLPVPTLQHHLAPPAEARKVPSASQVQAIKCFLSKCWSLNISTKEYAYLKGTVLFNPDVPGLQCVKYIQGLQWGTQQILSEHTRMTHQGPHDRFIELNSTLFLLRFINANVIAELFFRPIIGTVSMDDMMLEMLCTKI
DAX1 inh confirm = NR0B1 (human) inhibition, confirmation; 2,400 tested, 87% active; inhibition, % at 6.8 µM; AID 652134; HEK293T StAR-promoter luciferase reporter, SF-1/DAX-1 repression; shares compounds with DAX1 inh-1;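 active = inhibition above the average of every tested compound plus 3 SD, cut at about 3.8% in these data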;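 also: 0% = DAX-1 cells with DMSO and 100% = no DAX-1 control cells with DMSO; active compounds raise luminescence by relieving repression of the StAR reporter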
SF1 AF2mut Luc = nonselective inhibitor or artifact in SF-1 mutant DAX1 counter-screen | 2,400 tested, 78% active | HEK293 StAR-luciferase, SF-1 AF2 mutant, luminescence | inhibition, % at 6.8 µM | shares compounds with DAX1 inh-1 | AID 652136;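 active = inhibition above the mean of all tested compounds plus 3 SD, cut at about 3% in these data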;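 also: 0% = DAX-1 transfected cells with DMSO and 100% = cells without DAX-1 with DMSO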
An asterisk follows results filed as active; . = not tested or not shown.

SMILES | DAX1 inh-1 | hcDAF-12 act | AHR act | hgDAF12 agonist | ssDAF12 agonist | DAX1 inh-2 | DAX1 inh confirm | SF1 AF2mut Luc
COC(=O)[C@@]12C[C@@H](CC(=O)NCc3ccc(C)o3)C(=O)N(CCc3ccc(OC)c(OC)c3)C1=CCC(C)(C)C2 | 5.8* | 0 | . | 0 | -1 | . | 2 | 1
O=C(NC(=S)Nc1ccc2nc[nH]c2c1)c1ccccc1 | 6.5* | 0 | 3 | 6 | 0 | 1 | 5.9* | 3.1*
CCC(=O)Nc1ccc(C(=O)COC(=O)c2nc3nccc(C)n3n2)cc1 | -1 | 2 | 1 | 3 | -1 | 0 | . | .
COc1ccc(-c2cc(C(=O)NCc3cccc(Cl)c3)[nH]n2)c(C)c1 | 1 | -2 | . | -1 | -1 | . | . | .
Cc1ccc(S(=O)(=O)N2CCN(C(=O)CN3C(=O)NC(C)(c4ccc5ccccc5c4)C3=O)CC2)cc1 (stereo unspecified) | -2 | -2 | . | -3 | -1 | 0 | . | .
CCc1cccc(NC(=O)COC(=O)CSc2ccc(C)cc2)c1 | 0 | 0 | . | 0 | -1 | 1 | . | .
O=C(c1cc[n+]([O-])cc1)N1CCc2c([nH]c3ccccc23)C1c1ccccc1Cl (stereo unspecified) | 0 | 3 | 14 | 1 | 0 | . | . | .
Cc1ccc(C)c(N2N=C(C(=O)OCc3nnc(-c4ccccc4Br)o3)CCC2=O)c1 | 1 | -2 | . | -2 | -1 | 2 | . | .
O=C(COc1ccccc1)Nc1cccc(-c2ccc(N3CCOCC3)nn2)c1 | 7.9* | 3 | -1 | 13* | 0 | 0 | 5.3* | 2
COc1ccc(CCNC(=O)CN(c2ccc(OC)c(OC)c2)S(=O)(=O)c2ccccc2)cc1OC | 0 | -1 | 6 | 0 | -1 | 1 | . | .
O=C(CCS(=O)(=O)c1ccccc1)N1CCN(c2ccccc2F)CC1 | 7.0* | 3 | -1 | 13* | 0 | 2 | 7.6* | 3.1*
Nc1c(C(=O)Nc2ccc3c(c2)OCCO3)nnn1Cc1cccc(Br)c1 | 9.3* | 3 | 21 | 3 | -1 | 4 | 9.0* | 5.9*
Cc1ccc(C(=O)CN2C(=O)NC3(CCCCCC3)C2=O)c(C)c1 | 5.5* | 2 | 6 | 6 | -1 | 1 | 4.2* | 3.8*
COc1cc2c(cc1OC)C(COc1cc(C)cc(C)c1)N(C(C)=O)CC2 (stereo unspecified) | -1 | 1 | 8 | 0 | -1 | 0 | . | .
CC1(C)C(=O)NC(=O)N1Cc1ccccc1 | 0 | 1 | 1 | 0 | -1 | 0 | . | .
Cc1ccc(NC(=O)c2sccc2C)nc1 | 9.7* | 5 | 12 | 11* | 1 | 2 | 9.2* | 7.2*
Cc1ccc(OCc2cc(C(=O)N3CCN(c4ccccc4)CC3)no2)cc1C | 5.8* | 4 | 29 | 13* | 0 | 4 | 11* | 6.5*
COc1cc(OC)cc(C(=O)N[C@H](C(=O)NCCc2ccc(S(N)(=O)=O)cc2)C(C)C)c1 | 0 | 1 | 3 | 2 | -1 | 0 | . | .
O=C(Cn1c(=O)n(Cc2ccccc2)c(=O)c2cc(Cl)ccc21)NCC1CCCO1 (stereo unspecified) | 0 | -1 | 2 | -1 | -2 | 2 | . | .
CCn1nc(NC(=O)C(C)C)c2cc3cccc(C)c3nc21 | 0 | -1 | 15 | -3 | -1 | 0 | . | .
c1ccn2c(SCc3ccc4c(c3)OCCO4)nnc2c1 | 4.5* | 3 | 1 | 4 | -1 | 2 | 5.3* | 3.5*
c1cncc(-c2nc(NCc3cccs3)c3ccccc3n2)c1 | -2 | 1 | 9 | -1 | -2 | -1 | . | .
COc1ccc(C(=O)NCc2ccncc2)cc1OC | 0 | 0 | 2 | -4 | -2 | 1 | . | .
COC(=O)C1=C(C)N(Cc2ccccc2C(F)(F)F)C(=NCc2ccc(OC)cc2)NC1c1cccc(F)c1 (stereo unspecified) | 0 | 0 | . | -2 | -1 | . | . | .
O=C(Cc1csc(Nc2nc(=S)[nH]c3ccccc23)n1)NCc1ccc(Cl)cc1 | . | . | 26 | . | . | 0 | . | .
SMILES | DAX1 inh-1 | hcDAF-12 act | AHR act | hgDAF12 agonist | ssDAF12 agonist | DAX1 inh-2 | DAX1 inh confirm | SF1 AF2mut Luc
CCOc1ccc(S(=O)(=O)Nc2ccc(C(=O)NCC3(N4CCCCC4)CCCCC3)cc2)cc1 | 8.7* | 1 | 8 | 1 | -1 | 2 | 8.3* | 4.9*
COC(=O)Nc1nc2ccc(C(=O)c3cccs3)cc2[nH]1 | 8.7* | -1 | 41 | -1 | 0 | 0 | 49* | -4
O=C1c2ccccc2C(c2nnnn2Cc2ccccc2)N1CCc1ccccc1F (stereo unspecified) | 9.2* | 5 | . | 11* | 0 | . | -4 | -1
O=S(=O)(CS(=O)(=O)c1ccccc1Br)c1ccccc1Br | 0 | 0 | . | -2 | -1 | . | . | .
O=C(NN=Cc1ccc2c(c1)OCO2)c1ccccc1 | 5.3* | 6.0* | . | 10 | 1 | 3 | 11* | 5.8*
CN(N=Nc1cccc([N+](=O)[O-])c1)c1ccccc1 | 0 | 2 | 7 | 4 | -1 | 1 | . | .
COc1cc(C)ccc1OCc1cc(C(=O)N2CCCCCCC2)no1 | 4.6* | 2 | 26 | 9 | 1 | 1 | 5.4* | 3.5*
CC(C)c1nc(N(C)S(C)(=O)=O)nc(-c2ccc(F)cc2)c1/C=C/[C@H](O)C[C@@H](O)CC(=O)O | 1 | -1 | . | -1 | 1 | . | . | .
COc1nc(Nc2ccc([N+](=O)[O-])cc2)nc(NC2CCCCC2)n1 | 0 | -3 | 1 | 0 | -1 | 0 | . | .
Cc1ccc(NC(=O)NCCN2C(=O)C3C4C=CC(C4)C3C2=O)cc1 (stereo unspecified) | 5.1* | 6.5* | 9 | 10 | -1 | 5.8* | 13* | 6.1*
Cc1ccc(OCc2cc(C(=O)N3CCN(C4CCCCC4)CC3)no2)cc1C | 6.4* | 2 | 3 | 4 | -1 | 2 | 6.5* | 4.1*
COc1cccc(C(CC2=CCCCC2)NC(=O)C(F)(F)F)c1 (stereo unspecified) | 0 | -1 | . | 2 | -1 | . | . | .
CN(C(=O)COC(=O)COc1ccc(Cl)cc1Cl)c1c(N)n(Cc2ccccc2)c(=O)[nH]c1=O | 1 | 0 | 1 | 1 | -1 | 0 | . | .
O=C(N/N=C/c1ccc2cccnc2c1)c1ccco1 | 5.0* | 3 | -2 | 12* | 0 | 1 | 14* | 7.2*
O=C(CCNC(=O)c1ccc(Cl)cc1)NCCC1=CCCCC1 | 5.4* | 1 | 4 | 9 | 0 | 1 | 5.8* | 5.8*
